High-throughput results deposited in PubChem BioAssay by National Center for Advancing Translational Sciences (NCATS).
BAZ2B inh – BAZ2B (human) inhibition. hit rate 4.4% among 360,000. AlphaScreen BAZ2B-H3K14Ac peptide displacement. Potency, µM (titrated, usually from 114 µM), hits mostly inhibitors. Q9UIF8. AID 504333; note: nearly all actives have a fitted effect of over 60% in size
Target sequence (Q9UIF8 whole entry, looked up): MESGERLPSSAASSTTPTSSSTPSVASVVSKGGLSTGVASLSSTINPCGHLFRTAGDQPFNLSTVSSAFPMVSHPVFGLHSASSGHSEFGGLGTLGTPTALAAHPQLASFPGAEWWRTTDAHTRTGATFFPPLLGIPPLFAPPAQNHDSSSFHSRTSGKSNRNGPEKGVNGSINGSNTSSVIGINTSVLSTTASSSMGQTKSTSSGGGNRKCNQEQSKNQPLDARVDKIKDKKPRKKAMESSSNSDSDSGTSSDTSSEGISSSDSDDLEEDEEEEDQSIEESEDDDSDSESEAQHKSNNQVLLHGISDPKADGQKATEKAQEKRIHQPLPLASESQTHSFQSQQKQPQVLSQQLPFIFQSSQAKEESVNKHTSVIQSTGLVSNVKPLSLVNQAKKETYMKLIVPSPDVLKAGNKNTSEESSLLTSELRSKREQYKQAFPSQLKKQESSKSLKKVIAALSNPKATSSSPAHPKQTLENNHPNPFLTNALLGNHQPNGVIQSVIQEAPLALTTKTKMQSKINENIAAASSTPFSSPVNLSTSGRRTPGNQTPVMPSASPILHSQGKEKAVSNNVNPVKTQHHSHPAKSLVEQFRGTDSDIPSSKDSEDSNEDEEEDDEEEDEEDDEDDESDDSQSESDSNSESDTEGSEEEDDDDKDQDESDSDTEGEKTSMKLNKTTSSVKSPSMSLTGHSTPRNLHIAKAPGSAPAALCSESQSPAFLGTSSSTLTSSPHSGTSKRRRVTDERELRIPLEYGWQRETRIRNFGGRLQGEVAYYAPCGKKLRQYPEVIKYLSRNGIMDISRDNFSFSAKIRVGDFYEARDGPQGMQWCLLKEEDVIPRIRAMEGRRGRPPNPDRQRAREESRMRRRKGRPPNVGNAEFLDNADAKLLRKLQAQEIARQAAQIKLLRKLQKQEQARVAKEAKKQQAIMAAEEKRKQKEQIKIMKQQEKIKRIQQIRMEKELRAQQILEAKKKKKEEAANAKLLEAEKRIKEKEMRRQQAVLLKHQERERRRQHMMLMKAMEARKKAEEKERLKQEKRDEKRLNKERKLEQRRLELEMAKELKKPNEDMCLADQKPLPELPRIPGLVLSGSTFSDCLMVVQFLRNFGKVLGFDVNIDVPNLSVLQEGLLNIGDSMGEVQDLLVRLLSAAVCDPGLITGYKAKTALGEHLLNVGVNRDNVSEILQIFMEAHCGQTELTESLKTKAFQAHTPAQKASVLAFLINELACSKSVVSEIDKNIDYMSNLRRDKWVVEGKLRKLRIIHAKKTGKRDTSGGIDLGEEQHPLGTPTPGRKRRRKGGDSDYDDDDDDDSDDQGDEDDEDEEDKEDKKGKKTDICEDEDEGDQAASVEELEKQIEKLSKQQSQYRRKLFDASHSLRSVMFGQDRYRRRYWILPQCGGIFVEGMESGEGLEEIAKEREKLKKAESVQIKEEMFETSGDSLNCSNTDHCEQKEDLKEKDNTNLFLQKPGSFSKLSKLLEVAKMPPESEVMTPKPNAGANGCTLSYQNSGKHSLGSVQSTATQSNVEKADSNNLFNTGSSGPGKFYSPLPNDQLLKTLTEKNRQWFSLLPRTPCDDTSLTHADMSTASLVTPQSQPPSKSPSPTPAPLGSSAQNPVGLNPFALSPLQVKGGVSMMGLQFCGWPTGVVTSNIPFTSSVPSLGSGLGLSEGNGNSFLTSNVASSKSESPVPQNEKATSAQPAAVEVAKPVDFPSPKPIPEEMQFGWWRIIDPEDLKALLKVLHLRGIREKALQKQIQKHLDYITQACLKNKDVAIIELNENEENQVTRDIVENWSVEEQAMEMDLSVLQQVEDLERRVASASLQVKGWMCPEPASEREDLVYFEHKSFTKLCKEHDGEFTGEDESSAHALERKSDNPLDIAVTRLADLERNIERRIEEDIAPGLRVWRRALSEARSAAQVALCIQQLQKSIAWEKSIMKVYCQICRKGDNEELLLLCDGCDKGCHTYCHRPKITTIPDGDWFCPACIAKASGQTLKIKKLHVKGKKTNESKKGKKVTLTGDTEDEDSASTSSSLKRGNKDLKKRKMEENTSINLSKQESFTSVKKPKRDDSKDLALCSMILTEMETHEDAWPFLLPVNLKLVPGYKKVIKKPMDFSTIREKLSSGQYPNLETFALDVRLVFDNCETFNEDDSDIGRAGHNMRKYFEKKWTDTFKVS
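Multi-concentration screen (max 110 uM) measuring displacement of acetylated histone H3 peptide from BAZ2B by AlphaScreen, using 50 nM protein, 50 nM peptide and 10 ug/mL streptavidin donor plus Ni-chelate acceptor beads.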
JMJD2A Tudor – blocks the human JMJD2A Tudor domain | O75164 | AlphaScreen JMJD2A-Tudor / H3K4me3 peptide binding | Potency, µM (top dose mostly 114 µM), hits mostly inhibitors | hit rate 4.4% among 390,000 | AID 504339; note: nearly all actives have a fitted effect of over 50% in size
G9a inh – G9a (human) methyltransferase inhibition; Q96KQ7; G9a H3K9 monomethylation, AlphaScreen, 2 h; Potency, µM (top dose mostly 102 µM), actives largely listed as inhibitors; hit rate 8.8% among 350,000; AID 504332; note: nearly all actives have a fitted effect of over 75% in size
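Methyltransferase reactions run at room temperature for 2 h (20 nM enzyme, 500 nM biotin-H3K9 peptide, 20 uM SAM) after a 15 min compound preincubation; product detected by AlphaScreen beads and anti-H3K9me1 antibody.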
12-LOX inh – ALOX12 (human) lipoxygenase inhibition; AID 1671190; Potency, µM (titrated, usually from 108 µM), hits mostly inhibitors; purified 12hLO, xylenol orange hydroperoxide absorbance; hit rate 1.1% among 580,000
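Purified human 12hLO (150 nM final) in 25 mM Hepes, 0.01% Triton X-100, pH 7.0 was preincubated 15 min at room temperature with compound. Then 40 uM arachidonic acid was added, 30 min. Hydroperoxide was read by Fe-XO absorbance ratio 573/405 nm.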
HP1b binding inh – inhibitors of HP1-beta chromodomain binding to methylated histone tails; P83916; AlphaScreen HP1-beta / biotin-H3K9me3 peptide binding; Potency, µM (top dose mostly 114 µM), most hits filed as inhibitors; hit rate 0.56% among 390,000; note: nearly all actives have a fitted effect of over 70% in size
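HP1-beta protein (50 nM final) preincubated 30 min at room temperature with biotinylated H3(1-18)K9me3 peptide (50 nM) in PBS pH 7.4, 0.01% Tween-20, then compound added for 30 min. AlphaScreen streptavidin donor/nickel chelate acceptor beads (10 ug/mL final), 30 min dark, luminescence read.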
Sfp PPTase inh – blocks B. subtilis Sfp PPTase activity. hit rate 3.5% among 310,000. Biochemical Sfp PPTase activity, qHTS. Q9F4F7. AID 1490. Potency, µM, hits mostly inhibitors;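 note: the enzyme is Sfp with the accession as filed and its product quenches rhodamine fluorescence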
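Buffer: 50 mM Hepes-Na pH 7.6, 10 mM MgCl2, 0.01% Nonidet P-40, 0.01% BSA. Enzyme 15 nM, pre-exposed to compound 15 min; substrates then added and fluorescence change tracked over 30 min.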
A number is an active result; i = inactive; ? = inconclusive; nt = not tested or not shown; ! = not confirmed by another sample; [ ] = another dose, or the depositor's remark. Only some compounds are listed: those with a hit (about 8.7% of all), similar ones and a draw of the others. Calls come from the whole dose curve; as a rule, active = well fitted curve in the direction sought with a large enough effect; inconclusive = small, poorly fitted or top-dose-only effect, or another doubt; inactive = no such curve, though single readings can be large; an effect the other way counts as inactive or inconclusive.

SMILES | BAZ2B inh | JMJD2A Tudor | G9a inh | 12-LOX inh | HP1b binding inh | Sfp PPTase inh
COc1cccc(C(c2c(O)nc(SC)n(C)c2=O)c2c(O)nc(SC)n(C)c2=O)c1 | i | i | nt | i | i | i
CSc1ccc(C(=S)N2CCCC2)cc1 | i | i | 31.6µM | i | ? | 50.1µM
CCN1/C(=C/c2ccc3cc(C)ccc3[n+]2CC)Sc2cc(C)ccc21 | 40µM | ? | 22µM | 35µM | i | ?
COc1ccc(NC(=O)O/N=C2/CCCc3ccc(OC)cc32)cc1 | i | 14µM | i | i | i | i
COc1ccc(N2CCN(S(=O)(=O)c3ccc(OC)c(C(=O)N4CCCC4)c3)CC2)cc1 | i | i | 79µM | i | i | i
CCN1CCN(C(=O)/C=C/c2ccc(C)o2)CC1 | i | i | 10µM | i | i | 39.8µM
COc1ccc(-n2c(C)cc(/C=C/c3nc(O)c([N+](=O)[O-])c(=O)[nH]3)c2C)cc1 | 50µM | i[11.4 µM] | 28µM | ? | ? | i
O=C(C[C@@H]1O[C@H](CNC(=O)C2CCCC2)[C@@H](O)[C@H]1O)NC1CC1 | nt | nt | nt | i | nt | nt
CC1(C)CC(N2CCCC2)=CC(=[N+]2CCCCCC2)C1 | ? | ? | ? | ? | i | i
[O-]/C(=C(\C(=S)NCc1ccccc1)[n+]1ccccc1)c1ccc(Cl)cc1 | i | ? | 22µM | ? | ? | i
Cc1ccc2nc(C)c(C(=O)N(C)CCOc3ccccc3F)cc2c1 | nt | nt | nt | i | nt | nt
COc1ccc(C(=O)NC(=S)NCc2ccccc2)cc1 | ? | i | nt | 0.71µM | i | i
CC(=O)Nc1ccc(S(=O)(=O)Nc2ccc(N3CCOCC3)cc2)cc1 | i | i | i[12.7 µM] | i | i | i
CCOc1ccc(OCC)c(S(=O)(=O)NCc2ccccn2)c1 | i | 89µM | i | i | i | i
Cc1ccccc1OCCCn1c(CO)nc2ccccc21 | i | i | i | i | i | i
COc1cc(OC)c2ccc(=O)oc2c1C(CCN1CCCC1)c1ccc(N(C)C)cc1 (configuration not stated) | 40µM | 56µM | i | i | i | i
CCCCn1c(=O)[nH]c(=O)c2c1nc(-c1ccc3ccccc3c1)n2CC | i | i | i | i | i | i
Cn1c(=O)c2c(nc(NN=C3CCCC3)n2C)n(C)c1=O | ? | i | 39.8µM | ? | i | 22.4µM
COc1ccc2[nH]cc(C(=O)CCl)c2c1 | i | i | ? | ? | i | i
CCN(CC)S(=O)(=O)c1ccc(NCc2ccccn2)nc1 | ? | 70.8µM | 28.2µM | ? | i | i
CCCC(=O)NNc1cc(=O)c2c(=O)n(C)c(=O)n(C)c2[nH]1 | i | ? | i | 15.8µM | i | i
O=C(c1cnc2nc3ccccc3n2c1)c1cc(F)ccc1O | i | i | nt | i | i | i
Cc1cccc(C)c1NC(=O)Cn1cc(S(=O)(=O)Cc2ccc(F)cc2)c2ccccc21 | ? | ? | i | 50.1µM | i | nt
C=CCNC(=O)CSCc1coc(-c2ccc(Cl)cc2)n1 | nt | nt | nt | i | nt | nt
O=[N+]([O-])c1cc2c(cc1CN1CCN(c3ccccc3F)CC1)OCO2 | 56.2µM | i | i | i | i | i
SMILES | BAZ2B inh | JMJD2A Tudor | G9a inh | 12-LOX inh | HP1b binding inh | Sfp PPTase inh
CCOc1ccc(C(=O)/C=C/c2ccccc2O)cc1 | nt | nt | nt | i | nt | nt
O=C(O)CSc1nnnn1C1CCCCC1 | i | 28.2µM | i[0.501 µM] | i | i | i
CCOc1ccccc1NC(=O)Cn1c(=O)n(Cc2ccccc2)c(=O)c2c(C)c(C)sc21 | i | i | i | i | i | nt
Cc1ccc(N2CCN(C(=O)c3cnn(-c4ccc(C)c(C)c4)c3C3CCNCC3)CC2)c(C)c1 | ? | ? | i | ? | i | nt
CCn1c2c(c(=O)n1Cc1ccccc1)CCN(Cc1nccs1)C2 | nt | nt | nt | i | nt | nt
C[C@H](Nc1ccc(C(F)(F)F)cc1[N+](=O)[O-])C(=O)O | i | i | 56µM | i | i | i
CN(CC(=O)NCc1ccc(Cl)cc1)S(=O)(=O)c1ccc2[nH]c3c(c2c1)CCCC3 | i | ? | 10µM | i | i | nt
CN(C)C(=O)CSc1nnc(Cc2ccccc2)n1Cc1ccco1 | i | i | ? | i | i | i
CCC(=O)Nc1ccc(S(=O)(=O)Nc2nccs2)cc1 | ? | i | nt | i | i | i
S=c1[nH]nc(CSc2nc3ccccc3s2)n1Cc1ccccc1 | i | ? | 3.2µM | ? | i | i
CN(C)CCCN(C(=O)c1ccc2c(c1)OCCO2)c1nc2cc3c(cc2s1)OCO3 | i | i | nt | i | i | i
Cc1ccc(-n2nc3n(c2=O)CCN(C(=O)c2ccccc2Cl)C3)cc1 | nt | nt | nt | i | nt | nt
O=C(O)c1ccccc1NCc1ccsc1 | i | i | i | i | i | i
COCC(=O)N(Cc1ccco1)c1nnc(C2CCOC2)s1 (configuration not stated) | i | i | 79µM | i | i | i
COc1ccc(C2CC(c3ccc4ccccc4c3)=NN2C(=O)CN2CCC(C(N)=O)CC2)cc1 (configuration not stated) | i | ? | ? | i | i | ?
CCOC(=O)N1CCC(NS(=O)(=O)c2ccc3c(c2)CCN3C(C)=O)CC1 | i | i | i | i | i | i
O=C(CSc1nnc(NC2CCCCC2)s1)NN1C(=O)NC2(CCCCC2)C1=O | i | ? | 45µM | i | i | i
O=C(COC(=O)/C=C/c1cccc(Cl)c1)Nc1ccc(N2CCOCC2)cc1 | nt | i | nt | i | i | nt
Cc1csc2c(=O)sc(NC(=O)c3ccco3)nc12 | i | i | 50µM | i | i | 56µM
Cc1cccc(C)c1Nc1nnc(SC/C(O)=C(\C#N)c2nc3ccccc3[nH]2)s1 | i | i | 14µM | i | i | i
CC(C)(C)c1ccc(C(=O)Oc2ccc3c(c2)OCC3=O)cc1 | i | i | 50µM | i | i | i
COc1ccc(Nc2oc(COc3ccccc3F)nc2C#N)cc1 | ? | ? | 35µM | i | i | i
CCCCn1c(=O)[nH]c(=O)c2c1nc(COC(=O)/C=C/c1ccc(OC)c(OC)c1)n2C | nt | nt | nt | i | nt | nt
O=c1oc2ccccc2c2oc3cc(O)c(O)cc3c12 | 40µM | 7.9µM | nt | 6.3µM | ? | ?
CCOc1ccc(N=Nc2c(=O)[nH]n3c(=O)cc(C)[nH]c23)cc1 | 50.1µM | 56.2µM | ? | i | i | i
O=C(CNC(=O)c1ccncc1)N/N=C/c1ccc(O)cc1O | ? | ? | i | i | i | i
CC(=O)/C=C/c1ccccc1O | i | i | i | i | i | i
CNC(=O)c1ccc(NC(=O)c2ccc(C(C)(C)C)cc2)cc1 | nt | nt | nt | i | nt | nt
CCSC1=N/C(=C\C=C2/Oc3ccccc3N2CC)C(=O)S1 | 32µM | 35µM | 13µM | ? | ? | i
O=C(Nc1ccc([C@@H](O)[C@H]2COCC(=O)N2Cc2ccccn2)cc1)C1CCCC1 | nt | nt | nt | i | nt | nt
